# Experimental data taken from PubChem BioAssay (NCI).
# This is part of a sample that, as a whole, favours compounds with a hit. Of some 83,000 tested, about 20% had one in any assay.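 Step 1: grow cells in 96-well plates. Step 2: add test compound at a single concentration. Step 3: incubate 48 h. Step 4: record percent growth.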 Unmarked numbers belong to inactive results. Activity calls are given as the source filed them. Rule for the calls: active = growth percent below 10; inactive = the rest.
# System: T-47D breast
# Test: NCI-60 one-dose screen, 48 h (100 = growth as untreated, 0 = no growth, -100 = all killed)
# Settings: 10 µM unless noted
row,SMILES,growth
1,COc1ccc2oc3c4[nH]c5ccccc5c4c4c(c3c2c1)C(=O)N(O)C4=O,97.7%
2,O=S(=O)(NCCCNc1nccc(-n2cnc3ccccc32)n1)c1ccc(F)cc1,25.5%
3,CCNC(=O)Oc1ccc(/C(=C(/C)c2ccc(Cl)cc2)c2ccc(OCCN(C)C)cc2)cc1,54.8%
4,Oc1ccc(CSc2nnc(-c3ccc(Oc4ccccc4)cc3)n2-c2ccccc2)c2cccnc12,4.84% (active)
5,Fc1ccc(-c2cc3nc(C(Cl)Cl)nc(-c4cccs4)n3n2)cc1,25.2%
6,Fc1ccccc1/C=C(/C1=NCCN1)n1cnc2ccccc21,99.1%
7,COc1ccc2c(c1)c(-c1nn3c(=O)cc(-c4ccccc4)nc3s1)cn2C,16%
8,O=C1c2cc(Br)ccc2-n2c1nc1cc(Br)ccc1c2=O,79.7%
9,CCOC(=O)C1=C(C)Nc2nnc(Nc3ccccc3)n2C1c1ccccc1 (stereo not drawn),58.2%
10,CCc1ccc(NC(=O)N[C@@H](Cc2cccc(C)c2)C(=O)N[C@@H]2C(=O)N3CCC[C@H]3C(=O)N3CCCC[C@H]3C(=O)N[C@@H](CO)C(=O)N3C[C@H](C)C[C@H]3C(=O)O[C@H]2C)c(F)c1,27.4%
11,COc1ccc(-c2cc(-c3cccc4ccccc34)n3c(n2)nc2ccccc23)cc1OC,19.2%
12,COc1cc2oc(-c3cccc(NC(=O)c4cc(NC(=O)[C@H](C)N)ccc4Cl)c3)cc(=O)c2c(OC)c1OC,67.9%
13,CC(=O)c1ccc(NC(=O)COc2ccc(C3SCC(=O)N3c3ccc(Br)cc3)cc2)cc1 (stereo not drawn),88.7%
14,O=C(O)CNS(=O)(=O)c1ccc(Oc2ccc(S(=O)(=O)NCC(=O)O)cc2)cc1,95.5%
15,C/C(=C(/C)C1CC1CCN(C(=O)c1ccc([N+](=O)[O-])cc1)S(=O)(=O)c1ccc(C)cc1)C1CCCCC1 (stereo not drawn),77.3%
16,COCCOc1ccc(-c2csc(NC(=O)CN3CCN(CCO)CC3)n2)cc1NS(=O)(=O)c1cccc2c(N(C)C)cccc12,84.5%
17,CCN1C/C(=N\S(=O)(=O)c2ccccc2)N(CC)C1=S,102%
18,Cc1ccc(C2CC(c3ccc(Nc4nc(NCCO)nc(Nc5ccc(Cl)cc5)n4)cc3)=Nc3c(N)nc(N)nc3N2)cc1 (stereo not drawn),60.1%
19,CSc1nccc(-c2c(-c3ccc(F)c(OCc4ccc(F)cc4)c3)nc3sccn23)n1,65.9%

row,SMILES,growth
1,Clc1ccccc1/C=C/c1nn2c(-c3ccncc3)nnc2s1,95%
2,O=S(=O)(Nc1ccc(-n2cnc3cc(-c4ccc(O)cc4)ccc32)cc1)C1CC1,72.9%
3,COc1cc2c3c(n(CCCNC4CCCCC4)c(=O)c2cc1OC)-c1cc2c(cc1C3=O)OCO2,91.5%
4,CCOc1ccc2nc(NC(=O)Nc3ccccc3C)sc2c1,47.7%
5,CS(=O)(=O)c1ccc(-c2nn(-c3ccccc3)cc2/C=N/NC(=O)c2ccncc2)cc1,90.8%
6,Oc1ccc(CSc2nnc(-c3ccccc3)n2-c2ccccc2)c2cccnc12,10.1%
7,O=C(c1ccc(O)cc1)[C@@H]1[C@@H]2CCCN2[C@@]2(C(=O)N(C(=O)c3ccc(F)cc3)c3ccccc32)[C@H]1c1ccc(F)cc1,89%
8,CNC(=O)c1c(NC(=O)c2ccc(F)cc2F)sc2c1CCC(=O)C2,-14.2% (active)
9,Nc1n[nH]c2cccc(C#Cc3cccc(NC(=O)c4cccc(OC(F)(F)F)c4)c3)c12,33.6%
10,Cc1cn(-c2cc(NC(=O)c3cncc(C#Cc4cnc5ccc(OCCCS(C)(=O)=O)nn45)c3)cc(C(F)(F)F)c2)cn1,30.5%
11,COc1c([C@@H](CC(C)C)OC(C)=O)ccc2c1C(=O)OCc1cc(C)cc(O)c1O2,17.4%
12,COc1cc(C(=O)C[n+]2ccc3ccccc3c2)cc(OC)c1OC,96.3%
13,COc1ccc(CCN2C(=O)CSC2=S)cc1OC,52.7%
14,C/C(=N\NC(=O)CSc1nc2sc3c(c2c(=O)n1-c1ccccc1)CCC(C)C3)c1ccc(Cl)cc1 (stereo not drawn),46.4%
15,Cn1nc(Nc2ccccc2)c(C(=O)NN)c1N,95.4%
16,N/C(=N\c1nc2c(Cl)cccc2s1)C(Cl)(Cl)Cl,42.4%
17,COc1cc(O)c2c(c1)/C=C/C[C@H](O)[C@H](O)C(=O)/C=C\C[C@H](C)OC2=O,-1.9% (active)
18,CCCCCCNC(=O)Oc1ccc(/C(=C(/C)c2ccccc2)c2ccc(OCCN(C)C)cc2)cc1,33.1%
19,CS(=O)c1nccc(-c2c(-c3ccc(F)c(OCc4ccc(F)cc4)c3)nc3sccn23)n1 (stereo not drawn),-37.3% (active)
